Experimental data published in PubChem BioAssay (NCI).
The panel holds about 79,000 compounds, 15% with a hit somewhere; the sample as a whole holds those more often. Cut-off read from the data, not from the text of the source: active = growth inhibition above about 70%; inactive = the rest.

How the values were obtained:
[1] = NCI Yeast Anticancer Drug Screen. Data for the rad50 strain (AID 155);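 note: 0% = growth of vehicle-only cultures of the same strain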; settings: S. cerevisiae rad50 strain growth inhibition, active compounds read high; at 50.0 µM unless noted
Outline: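 Cells are treated with compound, grown, and their growth is then scored against vehicle-only cultures of the same repair-deficient yeast strain.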

[2] = NCI Yeast Anticancer Drug Screen. Data for the mec2-1 strain (AID 157); settings: S. cerevisiae mec2-1 strain, active compounds read high; at 50.0 µM unless noted
Outline: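 Compounds were applied to mec2-1 yeast cells. Their growth was then compared with that of vehicle-treated cultures to give growth inhibition.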

[3] = NCI Yeast Anticancer Drug Screen. Data for the sgs1 mgt1 strain (AID 161);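 note: 0% = growth of cultures given vehicle only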; settings: S. cerevisiae sgs1 mgt1 strain, active compounds read high; at 50.0 µM unless noted
Outline: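 Percent growth inhibition was derived by comparing compound-exposed mutant yeast with vehicle-exposed cultures. The strain carries alterations in DNA damage repair.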

[4] = NCI Yeast Anticancer Drug Screen. Data for the cln2 rad14 strain (AID 165);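 note: 0% = growth equal to vehicle treated cultures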; settings: S. cerevisiae cln2 rad14 strain, active compounds read high; at 50.0 µM unless noted
Outline: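 Strain: cln2 rad14 yeast, altered in cell cycle control and DNA damage repair. Read-out: growth inhibition vs vehicle.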

[5] = NCI Yeast Anticancer Drug Screen. Data for the bub3 strain (AID 167); settings: S. cerevisiae bub3 mutant strain, active compounds read high; at 50.0 µM unless noted
Outline: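 Part of a panel of yeast mutants defective in DNA damage repair or cell cycle regulation. Each strain is grown with compound, and inhibition is calculated relative to solvent-treated cultures.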

[6] = NCI Yeast Anticancer Drug Screen. Data for the mlh1 rad18 strain (AID 175); settings: S. cerevisiae mlh1 rad18 strain growth inhibition, active compounds read high; at 50.0 µM unless noted
Outline: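 A repair-deficient yeast strain is exposed to test compound, and growth is scored relative to vehicle-treated controls.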

Measured: growth inhibition

NCC(=O)c1ccc2cc(Br)c3ccccc3c2c1
inactive: [1] 5.7% | [2] 0.45% | [3] -1.2% | [4] 17.9% | [5] 12.4% | [6] 0.15%

N#Cc1c[nH]c(=O)[nH]c1=O
inactive: [1] -25.3% | [2] -25.4% | [3] -13.4% | [4] 2.15% | [5] 1.85% | [6] -45.6%

Cc1[nH]c2c(C)ccc(C)c2c(=O)c1Br
inactive: [1] -1.65% | [2] 10% | [3] -1% | [4] -16.7% | [5] -1.7% | [6] 3.2%

CC(C)COC(=O)c1ccccc1
inactive: [1] 35% | [2] 7.95% | [3] 20.1% | [4] -18.4% | [5] -9.6% | [6] 3.6%

Cc1ccccc1C(=O)NC(O)(C(F)(F)F)C(F)(F)F
inactive: [1] 2.4% | [2] 10.2% | [3] 14.6% | [4] 32.9% | [5] 16.9% | [6] 5.05%

CC1CC(C)OC(C(Br)CBr)O1 (stereo unspecified)
inactive: [1] 5.05% | [2] -10.9% | [3] -4.8% | [4] 15% | [5] -13.9% | [6] 12.1%

Cc1noc(NC(=O)Nc2ccccc2F)c1C#N
inactive: [1] -24.3% | [2] -10.4% | [3] -33.1% | [4] 26.9% | [5] -15.9% | [6] -2.25%

COc1cc2c(c3oc4c(O)cccc4c(=O)c13)CC(C(C)(O)CO)O2 (stereo unspecified)
inactive: [1] 24.2% | [2] -11.6% | [3] -23.4% | [4] -9.25% | [5] -42.8% | [6] -33.6%

O=C(CNC(=O)C(Cc1ccccc1)N1C(=O)c2ccccc2C1=O)Nc1ccccc1 (stereo unspecified)
inactive: [1] 34.4% | [2] -1.55% | [3] 46.3% | [4] 5% | [5] 17.4% | [6] 6.55%

Clc1ccc(C(=Nc2ccccc2)C(Nc2ccccc2)c2ccc(Cl)cc2)cc1 (stereo unspecified)
inactive: [1] 4.75% | [2] -5.15% | [3] 17.8% | [4] 8.75% | [5] 3.8% | [6] 19.4%

CC(=O)/C=C/N1CCOCC1
inactive: [1] 3.25% | [2] -9.55% | [3] -9.6% | [4] -16.9% | [5] 19.6% | [6] -5.65%

CCC1CSC(NS(=O)(=O)c2ccc(N)cc2)=N1 (stereo unspecified)
inactive: [1] -18.4% | [2] -3.5% | [3] -0.7% | [4] -39% | [5] 2.15% | [6] 1.3%

COc1ccc(CC2c3cc(OC)c(OC)cc3CC[N+]2(C)C)cc1OC (stereo unspecified)
inactive: [1] -13.1% | [2] -20.8% | [3] 1.6% | [4] 10.9% | [5] -1.65% | [6] -46.4%

OC(CCN1CC2CCC(CC2)C1)(Cc1ccccc1)c1cccs1 (stereo unspecified)
inactive: [1] 6.75% | [2] 2.7% | [3] 21.1% | [4] 11.2% | [5] 17.1% | [6] 32.5%

CCCC(=O)n1ccc2ccccc21
inactive: [1] -14.8% | [2] -37.6% | [3] 7.45% | [4] 13.4% | [5] -12.9% | [6] 1.6%

C=CC[Si](CC=C)(OCC)OCC
inactive: [1] 9.65% | [2] -21.9% | [3] 7.05% | [4] 20.7% | [5] -6.9% | [6] 23.2%

CC(C)OC(=O)C(O)c1ccccc1 (stereo unspecified)
inactive: [1] 18.2% | [2] -17.1% | [3] -25.4% | [4] -50% | [5] -9.45% | [6] 8.2%

CCCCCCCCCC(OCC)OCC
inactive: [1] -25.1% | [2] -15.2% | [3] -11.6% | [4] -6.35% | [5] -31.4% | [6] -25.6%

NC(=O)c1ncc(Cl)cc1Cl
inactive: [1] 21.1% | [2] 2.5% | [3] 14.3% | [4] 5.8% | [5] 0.55% | [6] 25.1%

CSc1ccc(Cl)cc1
inactive: [1] 6% | [2] -4.55% | [3] 1.7% | [4] 16.9% | [5] -1.2% | [6] 16.1%

CCN(CC)C(=S)Oc1ccc(OC(=S)N(CC)CC)cc1
inactive: [1] 30.6% | [2] 7.1% | [3] -0.95% | [4] -6.75% | [5] -2.85% | [6] -7.35%
